Active and inactive are the calls of the source. Unless noted, the rule behind the calls is not given here.
How the values were obtained:
[1] = system: XIP peptide (Xip251-270) binding; assay: small-molecule binders of XIP peptide, primary screen, biochemical, small-molecule microarray, fluorescence 635/667 nm, 0.1 µg/mL protein (AID 1182); settings: fluorescent protein binding, 635 nm, higher = more signal, called active from +8 up or from −8 down
XIP peptide (Xip251-270) = assay: small-molecule binders of XIP peptide, primary screen, biochemical, small-molecule microarray, fluorescence 635/667 nm, 0.5 µg/mL protein (AID 1183); settings: small-molecule microarray binding, fluorescence 635 nm; higher = more signal
[2] = Plasmodium falciparum growth inhibition, primary screen, strain 3D7, DAPI fluorescence, 100 nL (AID 1184);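 note: parasites grown inside human red blood cells in medium with human serum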; settings: P. falciparum 3D7 growth, 3 d, higher = more signal
[3] = target: Homeobox protein Hox-A13 (Mus musculus) (UniProt Q62424); assay: inhibitors of HoxA13-DNA binding, primary screen, biochemical, fluorescence polarization, labeled oligonucleotide (AID 1185); settings: 15 min, higher = more signal, called active from +8 up or from −8 down
Homeobox protein Hox-A13 (Mus musculus), sequence (Q62424 whole entry, looked up): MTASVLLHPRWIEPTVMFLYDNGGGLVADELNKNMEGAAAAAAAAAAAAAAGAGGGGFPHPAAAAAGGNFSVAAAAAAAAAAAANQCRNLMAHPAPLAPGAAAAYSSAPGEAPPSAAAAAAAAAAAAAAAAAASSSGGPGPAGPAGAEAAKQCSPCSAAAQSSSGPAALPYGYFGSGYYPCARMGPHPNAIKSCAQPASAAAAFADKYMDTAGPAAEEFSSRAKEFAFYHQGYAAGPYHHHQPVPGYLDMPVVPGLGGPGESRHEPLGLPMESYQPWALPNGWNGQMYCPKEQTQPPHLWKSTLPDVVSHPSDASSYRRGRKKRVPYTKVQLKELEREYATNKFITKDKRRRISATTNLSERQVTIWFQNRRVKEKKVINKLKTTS

[4] = inhibitors of hydroxyurea-induced Chk1 phosphorylation, primary screen, imaging, HeLa, phospho-Chk1 antibody, percent positive cells (AID 1186); settings: hydroxyurea-induced phospho-Chk1 immunofluorescence imaging, higher = more signal
[5] = inhibitors of hydroxyurea-induced Chk1 phosphorylation, primary screen, imaging, HeLa, phospho-Chk1 nuclear intensity (AID 1187); settings: hydroxyurea-induced phospho-Chk1 immunofluorescence imaging, higher = more signal

## C=C(C(=O)CC[C@H](OC(=O)c1ccccc1-c1ccccc1C(=O)O)c1ccc(OCCO)cc1)C(C)C
[1]
  composite z-score: 0.0052 (inactive)
XIP peptide (Xip251-270)
  composite z-score: 0.569
[2]
  z-score: -2.71
[3]
  z-score: -6.36 (inactive)
[4]
  z-score: -0.0593 (inactive)
[5]
  z-score: -0.326 (inactive)

## COC(=O)C(CC#Cc1ccc2c(c1)[C@]1(C(=O)N2)[C@H](C(=O)N2CCCCCCC2)[C@H]2C(=O)O[C@H](c3ccccc3)[C@H](c3ccccc3)N2[C@@H]1c1ccc(OCCO)cc1)C(=O)OC
[1]
  composite z-score: 6.2 (inactive)
XIP peptide (Xip251-270)
  composite z-score: 0.956
[2]
  z-score: -2.14
[3]
  z-score: -6.85 (inactive)
[4]
  z-score: 0.185 (inactive)
[5]
  z-score: 0.331 (inactive)

## C=CC[C@H](O)c1ccc(O)c(F)c1
[1]
  composite z-score: -0.51 (inactive)
XIP peptide (Xip251-270)
  composite z-score: 0.0085
[2]
  z-score: -0.418
[3]
  z-score: -1.51 (inactive)
[4]
  z-score: -0.316 (inactive)
[5]
  z-score: -0.264 (inactive)

## COc1ccc(C(=O)Nc2ccc(CN3C(=O)[C@@]4(O[C@@H](CC(=O)N(CCO)Cc5ccccc5)[C@H]([Si](C)(C)c5ccc(OC)cc5)[C@H]4C)c4ccccc43)cc2)cc1
[1]
  composite z-score: 1.96 (inactive)
XIP peptide (Xip251-270)
  composite z-score: 0.622
[2]
  z-score: -0.992
[3]
  z-score: -1.31 (inactive)
[4]
  z-score: -0.543 (inactive)
[5]
  z-score: -0.262 (inactive)

## CC(C)(C)OC(=O)N1[C@@H](C=C(Br)Br)COC1(C)C
[1]
  composite z-score: 5.39 (inactive)
XIP peptide (Xip251-270)
  composite z-score: -0.0146
[2]
  z-score: 0.438
[3]
  z-score: -0.337 (inactive)
[4]
  z-score: -0.35 (inactive)
[5]
  z-score: -0.129 (inactive)

## COCCOC(=O)N1C(=O)[C@@]2(c3cc(C#CCNC(N)=O)ccc31)[C@H](c1ccc(O)cc1)N1[C@H](c3ccccc3)[C@H](c3ccccc3)OC(=O)[C@H]1[C@@H]2C(=O)N1CCc2cc(OC)c(OC)cc2C1
[1]
  composite z-score: -0.0561 (inactive)
XIP peptide (Xip251-270)
  composite z-score: 0.329
[2]
  z-score: -0.0011
[3]
  z-score: -1.73 (inactive)
[4]
  z-score: 0.0017 (inactive)
[5]
  z-score: -0.0878 (inactive)

## C=C(C(=O)CC[C@@H](OC(=O)c1ccccc1-c1ccccc1C(=O)O)c1ccc(CO)o1)C(C)C
[1]
  composite z-score: 0.525 (inactive)
XIP peptide (Xip251-270)
  composite z-score: 0.434
[2]
  z-score: 1.88
[3]
  z-score: -5.42 (inactive)
[4]
  z-score: 0.762 (inactive)
[5]
  z-score: 0.478 (inactive)

— PubChem BioAssay
